Results reported in paper PMC4336329 (PLoS ONE, 2015).
Among all 310,000 compounds or so, about 14,000 (4.5%) showed an effect of 50% or more. Effects have a minus sign here. This excerpt belongs to a sample that is enriched for strong results.

Target: human ether-à-go-go-related gene (hERG) potassium channel (human, UniProt Q12809)
Experiment: primary screen, population patch clamp on CHO cells stably expressing hERG; higher = less effect of the substance
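Note: peak tail current of the secondary pulse compared with the same well before compound.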

human ether-à-go-go-related gene (hERG) potassium channel, sequence (Q12809 whole entry, looked up): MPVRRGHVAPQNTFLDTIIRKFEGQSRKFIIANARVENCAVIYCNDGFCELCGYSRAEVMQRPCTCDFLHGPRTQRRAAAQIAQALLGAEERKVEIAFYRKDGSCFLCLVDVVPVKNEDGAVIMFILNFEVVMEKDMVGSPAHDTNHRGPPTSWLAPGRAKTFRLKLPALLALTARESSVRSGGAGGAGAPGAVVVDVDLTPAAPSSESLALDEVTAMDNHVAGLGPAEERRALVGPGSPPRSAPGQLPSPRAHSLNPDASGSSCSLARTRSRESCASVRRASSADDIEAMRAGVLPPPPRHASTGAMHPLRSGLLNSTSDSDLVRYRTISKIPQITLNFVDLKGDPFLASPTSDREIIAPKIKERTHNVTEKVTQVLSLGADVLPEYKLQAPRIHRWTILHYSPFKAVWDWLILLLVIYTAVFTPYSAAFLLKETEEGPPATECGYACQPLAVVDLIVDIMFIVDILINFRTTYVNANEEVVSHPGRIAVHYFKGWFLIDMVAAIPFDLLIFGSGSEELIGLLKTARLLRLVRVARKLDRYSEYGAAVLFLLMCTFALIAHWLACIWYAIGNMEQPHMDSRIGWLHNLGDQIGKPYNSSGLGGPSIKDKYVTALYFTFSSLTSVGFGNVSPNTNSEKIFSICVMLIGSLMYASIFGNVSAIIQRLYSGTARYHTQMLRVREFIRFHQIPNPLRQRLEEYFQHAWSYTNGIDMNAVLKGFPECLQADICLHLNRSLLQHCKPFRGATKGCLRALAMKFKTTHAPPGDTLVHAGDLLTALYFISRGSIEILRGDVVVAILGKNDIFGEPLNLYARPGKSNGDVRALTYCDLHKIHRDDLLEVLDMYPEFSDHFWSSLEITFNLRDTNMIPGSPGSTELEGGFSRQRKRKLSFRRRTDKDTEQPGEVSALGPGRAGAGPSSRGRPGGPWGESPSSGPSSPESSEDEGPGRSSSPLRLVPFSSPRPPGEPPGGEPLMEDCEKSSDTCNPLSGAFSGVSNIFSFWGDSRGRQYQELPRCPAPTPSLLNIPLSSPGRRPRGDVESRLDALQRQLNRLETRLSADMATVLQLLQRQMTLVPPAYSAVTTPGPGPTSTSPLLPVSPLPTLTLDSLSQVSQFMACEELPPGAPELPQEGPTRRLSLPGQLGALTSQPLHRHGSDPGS

Row | SMILES | hERG current change (%, negative = inhibition) at 10uM [%]
1 | Cc1cccc(NC(=O)CN2CCN(C(=O)c3cccc(-n4cnnn4)c3)CC2)c1C | -41.5
2 | Cc1cc(N2CCc3ccccc32)n2ncnc2n1 | -0.558
3 | CC(=O)OC(C(=O)NCc1ccc(F)cc1)c1ccccn1 (centres unmarked) | 4.52
4 | O=C(NCCO)/C(=C\c1ccc2c(c1)OCO2)NC(=O)c1ccc(Br)cc1 | -51.9
5 | c1ccc(CCn2nnnc2CN2CCC(n3nnc4ccccc43)CC2)cc1 | -36.4
6 | COc1ccc(C(=O)NCC(=O)OCc2ccc([N+](=O)[O-])cc2)cc1 | -58.3
7 | CN(C(=O)c1cc([N+](=O)[O-])ccc1N1CCCC1)C1CCCCC1 | 1.07
8 | CCC(=O)N1CCN(c2ccc(NC(=O)c3ccc(Br)o3)cc2)CC1 | -26.9
9 | Cc1cc(=O)[nH]c(SCC(=O)N2CCCC(C)C2)n1 (centres unmarked) | 11.3
10 | CCOC(=O)C1=C(CN2CCN(C(=O)OCC)CC2)NC(=O)NC1c1ccc2c(c1)OCO2 (centres unmarked) | -18.4
11 | O=C1NC(=O)C(CCc2ccncc2)(CCc2ccncc2)C(=O)N1CCc1ccccc1 | -71.7
12 | CCOc1ccc(NC(=O)NCCN2CCN(c3ccccc3F)CC2)cc1 | -62.3
13 | Cn1ncc(C#N)c1NC(=O)C1CC(c2ccc(Cl)c(Cl)c2)=NO1 (centres unmarked) | -9.94
14 | O=C(NCCCN1CCCCC1)c1ccc(CS(=O)c2ccc(F)cc2)o1 (centres unmarked) | -0.35
15 | CCCCCc1cc(=O)oc2c(C(CCN3CCN(c4ccccc4)CC3)c3ccc(N(C)C)cc3)c(OC)cc(OC)c12 (centres unmarked) | 5.51
16 | CCOC(=O)C1CCCN(C(=O)CS(=O)(=O)Cc2ccccc2)C1 (centres unmarked) | 15.3
17 | CC1=C(c2ccccc2)[N+](=O)C2(CCCC2)N1[O-] | 10.3
18 | COc1ccc(-n2c(SCC(=O)Nc3nccs3)nnc2-c2ccoc2C)cc1 | -80
19 | Cc1cccc(-c2nnc(SCC(=O)Nc3nc4c(s3)CCCC4)n2C)c1 | -37.3
20 | O=C(Nc1cccc(NC(=O)c2ccc(Br)cc2)c1)c1ccccc1 | 18
21 | Cc1ccc(C(=O)Nn2cnnc2)cc1Cl | 16.3
22 | CCn1ccnc1[C@@H]1C[C@H]2CN(Cc3cccc(Cl)c3)C(=O)[C@]23CCCN13 | -39.3

Row | SMILES | hERG current change (%, negative = inhibition) at 10uM [%]
23 | CCN1CCN(C(c2ccccc2)c2nnnn2Cc2ccc(OC)cc2)CC1.Cl (centres unmarked) | 10.7
24 | CCOc1ccc(C)cc1S(=O)(=O)Nc1ccc(Cl)cn1 | -3.98
25 | CCCCn1c(=O)c(C(=O)OCC)c(O)c2ccccc21 | 2.18
26 | CC(C)c1ccc(S(=O)(=O)N2CCN(C(=O)n3ccnc3)CC2)cc1 | -35.8
27 | Cc1ccc(Nc2nc(N)nc(CCl)n2)cc1 | 1.76
28 | Fc1ccccc1Nc1ncnc2c1nnn2Cc1ccccc1 | -20
29 | COc1ccccc1C(C#N)c1cccc(Cl)n1 (centres unmarked) | 0.219
30 | CCN(CC)Cc1c(O)ccc2c(=O)c(-c3ccc(Cl)cc3)coc12 | -58.4
31 | O=S(=O)(c1ccc(Cl)cc1)N1CCN(C2CCN(Cc3ccccc3)CC2)CC1 | -71.4
32 | Nn1c(COc2ccccc2)nnc1SCc1cc(=O)[nH]c2ccccc12 | -14.3
33 | Br.CC1(C)OC(c2ccccc2)=C/C(=C/C=Nc2ccccc2)O1 | -12.9
34 | CC(NC(=O)c1ccccc1Cl)c1ccc(-n2ccnc2)cc1 (centres unmarked) | -34.2
35 | O=c1c2ccccc2nc(/C=C/c2ccco2)n1-c1ccccc1O | -13.3
36 | CCN(CC)c1ccc(Nc2nc(N3CCOCC3)c3ccccc3n2)cc1 | -71.8
37 | CS(=O)(=O)N1CCN(c2ccc(NC(=O)CSc3ccc(Cl)cc3)cc2)CC1 | -0.247
38 | Cc1cc(=O)nc2c3ccccc3n(CC(=O)Nc3ccccc3Br)n12 | -7.45
39 | COc1ccc(Cn2c(SC)nc3ccccc32)cc1[N+](=O)[O-] | 13.9
40 | Cc1ccc(S(=O)(=O)NCCC(=O)Nc2cc(F)ccc2C)cc1C | 2.51
41 | CCOc1ccc(/C=N/NC(=O)c2[nH]ncc2Br)c(O)c1 | 4.05
42 | CC(C)C(=O)Nc1nc2ccc(S(C)(=O)=O)cc2s1 | 5.14
43 | O=C(COC(=O)c1nsc(Cl)c1Cl)NC1CCCCC1 | 17.1
44 | CCNC(=O)/C(C#N)=C/c1c(N2CCN(c3ccccc3)CC2)nc2ccccn2c1=O | -66.3
